High-throughput results deposited in PubChem by National Center for Advancing Translational Sciences (NCATS).
15-hLO inh – qHTS Assay for Inhibitors of 15-hLO (15-human lipoxygenase) | purified 15hLO-1, xylenol orange hydroperoxide absorbance | Potency, µM (series often up to 57.1 µM), for the others: at the top dose activity change, negative = inhibition, actives largely listed as inhibitors | 74,000 compounds, 1.4% hits | AID 887, 2007; note: nearly all actives have a fitted effect of over 55% in size
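Hydroperoxide formed from arachidonic acid (50 uM) by purified human 15hLO-1 (40 nM) oxidizes ferrous iron, and the ferric-xylenol orange complex is read at 573 versus 405 nm. Compounds were preincubated 15 min; reaction ran 6 min at room temperature.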
15-hLO-2 inh – qHTS Assay for Inhibitors of 15-hLO-2 (15-human lipoxygenase 2). 110,000 compounds, 0.56% hits. AID 881, 2007. purified 15hLO-2, xylenol orange hydroperoxide absorbance. Potency, µM (series often up to 57.1 µM), inactives show at the top dose activity change, negative = inhibition, usual class: inhibitors. Polyunsaturated fatty acid lipoxygenase ALOX15B (Homo sapiens), O15296; note: nearly all actives have a fitted effect of over 60% in size
Target sequence (O15296 whole entry, looked up): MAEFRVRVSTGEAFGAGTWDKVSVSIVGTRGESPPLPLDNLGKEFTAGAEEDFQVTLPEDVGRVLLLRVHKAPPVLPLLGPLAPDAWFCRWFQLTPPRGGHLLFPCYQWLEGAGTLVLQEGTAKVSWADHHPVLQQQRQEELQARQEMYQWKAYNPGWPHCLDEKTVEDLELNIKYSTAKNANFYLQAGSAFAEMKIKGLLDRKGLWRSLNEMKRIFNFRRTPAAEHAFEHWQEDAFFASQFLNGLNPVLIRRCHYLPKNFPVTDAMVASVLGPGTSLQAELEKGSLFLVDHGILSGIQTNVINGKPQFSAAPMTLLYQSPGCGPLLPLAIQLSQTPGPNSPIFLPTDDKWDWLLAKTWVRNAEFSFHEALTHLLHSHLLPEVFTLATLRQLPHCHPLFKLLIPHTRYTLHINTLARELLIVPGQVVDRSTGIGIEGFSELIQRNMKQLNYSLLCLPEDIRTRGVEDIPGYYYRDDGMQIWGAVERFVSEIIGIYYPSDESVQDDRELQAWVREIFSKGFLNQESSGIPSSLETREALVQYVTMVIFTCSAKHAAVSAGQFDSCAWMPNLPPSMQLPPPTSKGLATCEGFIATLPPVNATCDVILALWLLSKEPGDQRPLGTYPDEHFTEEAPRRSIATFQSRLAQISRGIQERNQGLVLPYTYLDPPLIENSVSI
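Read-out: hydroperoxide product oxidises ferrous iron, measured as xylenol orange complex via the 573-to-405 nm absorbance ratio after 30 min. Reaction: 50 nM enzyme, 15 min compound preincubation, 45 uM arachidonic acid, 90 min RT, Hepes pH 7.5 with Triton X-100.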
* marks the source's active call; other numbers are inactive results; ? = inconclusive; / = no result given; [ ] = remark or other dose. This excerpt belongs to a sample that is enriched for hits. Calls come from the whole dose curve; as a rule, active = well fitted inhibition curve with a large enough effect; inconclusive = small, poorly fitted or top-dose-only effect; inactive = no such curve, though single readings can be large or run the other way. % is set by controls: 0 for no effect and ±100 for the full control effect; potency is the fitted concentration of half-maximal effect.

SMILES	15-hLO inh	15-hLO-2 inh
CC(CC1C(C#N)=C(N)SC(N)=C1C#N)c1ccccc1 (configuration not stated)	15.8µM*	20µM*
OC(CN1CCN(c2ccccc2)CC1)Cn1c2ccccc2c2ccccc21 (configuration not stated)	/	31.8%
Cc1ccc(NCc2ccccc2OCc2ccccc2F)cc1	/	4.8%
Cc1cc(C)c(S(=O)(=O)Nc2ccc(C(=O)O)c(O)c2)cc1C	-7.4%	/
N[C@H](C(=O)O)[C@H](OCc1ccccc1)C(=O)O	-25.1%[25.6 µM]	18.3%
CN(C)C(=O)c1cc2cc([N+](=O)[O-])ccc2s1	/	-0.5%
COc1ccc2c(c1)Cc1cc(N=[N+]([O-])c3ccc4c(c3)Cc3cc(OC)ccc3-4)ccc1-2	3.98µM*	?
CCOC(=O)c1c(N)sc2c1CCN(Cc1ccccc1)C2	/	61.9%[0.0915 µM]
COC1=CC(=O)C(C(=O)c2ccccc2)=CC1=O	?	-21.7%
c1ccc(COCc2ccccc2)cc1	-7.2%	-3.6%
Nc1nc2c(nc(Br)n2[C@@H]2O[C@H]3COP(=O)(O)O[C@@H]3[C@H]2O)c(=O)[nH]1	3.5%	3.8%
CCCCCCCCCCCCCCCCCCc1ccc(C(=O)/C=C\C(=O)O)cc1	-7.0%[25.6 µM]	4.4%
COCCNC(=O)CSc1nc2ccc(N3CCOCC3)cc2c(=O)n1CCc1ccccc1	-26.4%	-9.6%
O=C(Nc1ccccc1)N1CCN(Cc2ccc3c(c2)OCO3)CC1	-1.4%	16.6%
COc1ccc2c(c1)Cc1sc(NC(=O)c3cccs3)nc1-2	31.6µM*	4.1%
S=c1ccss1	7.94µM*	?
CCCCNC(=O)CSc1nc2ccc(N3CCOCC3)cc2c(=O)n1CCc1ccccc1	25.1µM*	/
COc1cccc(C2CC(=O)N3CN(c4cccc(Cl)c4C)CSC3=C2C#N)c1OC (configuration not stated)	?	12.6µM*
NC(=O)c1ncn([C@@H]2O[C@@H](CO)[C@@H](O)[C@H]2O)c1O	7.1%	-5.1%
CCCN1C(=O)c2cc(C(=O)NCc3cccs3)ccc2C1O (configuration not stated)	-8.8%	-3.0%
O=C1C=CC(=O)c2c(O)c(Cl)c(Cl)c(O)c21	1µM*	-0.3%
CCOc1ccc(CNc2ccc(N3CCCC3)cc2)cc1	3.16µM*	5.01µM*
O=C(Oc1ccc2c(c1)OCO2)c1cc2c(s1)CCC2	20µM*	-18.2%
CCOC(=O)CCCCCCCCCCCCC1C=CCC1 (configuration not stated)	12.6µM*	1.8%
O=C(NC(=S)Nc1ccc(N2CCCCC2)c(Cl)c1)c1ccc2c(c1)OCCO2	/	10µM*
SMILES	15-hLO inh	15-hLO-2 inh
CCCC(=O)N(c1ccc2oc(=O)sc2c1)S(=O)(=O)c1ccccc1	25.1µM*	2.8%[2.29 µM]
c1cc(CNc2ccc(N3CCOCC3)cc2)ccn1	/	-19.8%
O=S(=O)(O)c1cc(N=[N+]([O-])c2cc(S(=O)(=O)O)c3ccccc3c2)cc2ccccc12	3.98µM*	-25.9%[11.4 µM]
CCC(=O)O[C@@]1(C(=O)SCF)[C@@H](C)C[C@H]2[C@@H]3C[C@@H](F)C4=CC(=O)C=C[C@@]4(C)[C@]3(F)[C@@H](O)C[C@]21C	8.7%[25.6 µM]	4.0%[25.6 µM]
COc1ccc(-c2nc3cnc(OCc4ccccc4)nc3n(CCC#N)c2=O)cc1	4.7%	-1.1%
COC(=O)c1ccc(C=O)cc1	3.7%	-6.8%
Cc1cccc(CNc2nc(-c3ccc(C(=O)N(C)C)cc3)nc3ccccc23)c1	?	10.7%
CC(=O)OCC(=O)[C@@]1(O)CCC2C3CC(C)C4=CC(=O)C=CC4(C)C3C(O)CC21C (some centres not stated)	-0.8%	-9.2%
O=C(O)Cn1c(=O)oc2cc(S(=O)(=O)NC3CCCCC3)ccc21	-5.8%	/
O=C(c1cc2c(s1)CCCC2)N1CCN(Cc2ccc3c(c2)OCO3)CC1	-22.1%	15.2%
O=C(/C=C\c1ccc(O)c(O)c1)OCCc1ccccc1	0.794µM*	12.6µM*
Cc1ccc(C(=O)Nc2ccc3c(c2)OCO3)cc1	/	-2.0%
O=C(OC1CCCCC1)c1ccc2c(c1)C1C=CCC1C(C(=O)O)N2 (configuration not stated)	25.1µM*	?
COc1cc(/C=C(/C#N)C(=O)NCCc2c[nH]c3ccccc23)ccc1OCc1ccccc1F	/	-26.6%
Cc1ccccc1Nc1nc(CSc2nnc(-c3ccoc3C)n2C)cs1	12.6µM*	-4.9%
COc1c(N2C[C@@H]3CCCN[C@H]3C2)c(F)cc2c(=O)c(C(=O)O)cn(C3CC3)c12	3.9%	1.3%
CC(=O)c1ccc(C2C=CC(O)C(CO)O2)cc1 (configuration not stated)	7.2%[11.4 µM]	/
CC(Sc1ccc2nnc(-c3ccc(F)cc3)n2n1)C(=O)O (configuration not stated)	-0.6%	/
